Pf Dd2 inh = blocks growth of Plasmodium falciparum Dd2 parasites | P. falciparum Dd2 growth, SYBR Green, 72 h; stronger effect = lower value | activity change, % at 10 µM | actives 2.3% (n = 94,000) | AID 1159554; in the data active = activity change below about -80%
C diff HTS = blocks growth of Clostridium difficile; Clostridium difficile clinical isolate growth, OD600, 24 h; stronger effect = lower value; growth activity, negative = inhibition, % at 16 µg/mL (by protocol); actives 0.25% (n = 86,000); AID 1259249;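 active = mean growth activity at or below -80% and every replicate also at or below -80%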
Hits are given with their value; n = inactive; u = inconclusive; x = no result shown; ! = a repeat was not active. In the library only some 2.4% were active in any assay of this set; here they are far more common.

SMILES	Pf Dd2 inh	C diff HTS
COCC(=O)N1C[C@@H](C)[C@H](OC)CN(C)C(=O)c2cc(NC(=O)c3ccc(OC)cc3)ccc2OC[C@@H]1C	n	x
Cc1ccc(-c2ccc3c(c2)O[C@H](CN(C)C(=O)Nc2ccc(C(F)(F)F)cc2)[C@H](C)CN([C@@H](C)CO)S3(=O)=O)cc1	n	n
C[C@H](CO)N1C[C@H](C)[C@H](CN(C)Cc2ccc(-c3ccccc3)cc2)OCc2ccccc2-c2c(n(C)c3ccccc23)C1=O	u	n
COc1ccc2c3c([nH]c2c1)[C@H](CO)N(Cc1cc(F)ccc1F)CC31CCN(C(=O)C2CCC2)CC1	-88	n
COc1ccc2c3c(n(C)c2c1)[C@@H](CO)N(C)CC31CN(S(=O)(=O)c2cccc(F)c2)C1	n	n
O=C(C[C@@H]1CC[C@H](NC(=O)Cc2cccnc2)[C@@H](CO)O1)Nc1ccccc1	n	n
C[C@H](CO)N1C[C@H](C)[C@@H](CN(C)C(=O)Nc2cccc3ccccc23)Oc2ccc(NC(=O)Nc3ccc4c(c3)OCO4)cc2CC1=O	-82	n
C[C@@H]1CN([C@@H](C)CO)C(=O)c2cc(-c3ccc(C#N)cc3)cnc2O[C@H]1CN(C)C(=O)Nc1ccc(F)cc1	n	n
COc1ccc(NC(=O)N(C)C[C@H]2Oc3c(NC(=O)CCCCCC(=O)Nc4ccccc4N)cccc3C(=O)N([C@@H](C)CO)C[C@@H]2C)cc1	n	n
C[C@H]1CN([C@@H](C)CO)C(=O)c2cccc(NC(=O)Nc3ccc(F)cc3)c2O[C@@H]1CN(C)C(=O)NC1CCCCC1	n	n
CC(C)NC(=O)N1CC2(C1)[C@H](c1ccccc1)[C@@H](CO)N2C(=O)C1CCC1	n	n
Cc1ccccc1-c1ccc(C2[C@@H]3CN(S(=O)(=O)c4ccccc4C)C[C@H]2N3)cc1 (some centres not stated)	n	-98!
C[C@H](CO)N1C[C@H](C)[C@H](CN(C)Cc2ccc(C(=O)O)cc2)Oc2ccc(NC(=O)C3CCCCC3)cc2CC1=O	n	n
C[C@@H]1CN([C@@H](C)CO)S(=O)(=O)c2ccc(C#Cc3ccccc3F)cc2O[C@@H]1CN(C)C(=O)Cc1cccnc1	n	n
COc1ccc(S(=O)(=O)Nc2cccc3c2O[C@H](CN(C)C(=O)NC2CCCCC2)[C@H](C)CN([C@H](C)CO)C3=O)cc1	n	n
COc1cccc(S(=O)(=O)N2CCCCN3[C@H](C2)[C@@H](c2ccc(C#CCC(C)C)cc2)[C@@H]3CO)c1	n	n
C[C@H](CO)N1C[C@H](C)[C@@H](CN(C)Cc2ccc3c(c2)OCO3)Oc2ccc(NC(=O)CCCCCC(=O)Nc3ccccc3N)cc2C1=O	n	n
COc1ccc2c3c([nH]c2c1)[C@@H](CO)N(Cc1cc(F)ccc1F)CC31CN(C(C)=O)C1	n	n
CC(C)CC#Cc1ccc([C@H]2[C@@H](CO)N3CCCCN(C(=O)Nc4ccccc4)C[C@@H]23)cc1	n	n
C[C@@H]1CCCCO[C@@H](CN(C)Cc2ccc(C(F)(F)F)cc2)[C@H](C)CN([C@H](C)CO)C(=O)c2cc(NC(=O)Nc3ccc4c(c3)OCO4)ccc2O1	n	x
C[C@@H]1CN([C@@H](C)CO)C(=O)c2cc(NC(=O)Nc3ccc(C(F)(F)F)cc3)ccc2O[C@@H](C)CCCCO[C@H]1CN(C)Cc1ccc2c(c1)OCO2	n	-92
C[C@@H]1CCCCO[C@@H](CN(C)C(=O)Nc2ccccc2)[C@@H](C)CN([C@H](C)CO)C(=O)c2cc(NS(=O)(=O)c3ccc(Cl)cc3)ccc2O1	n	n
COc1ccc(CN(C)C[C@@H]2OCCCC[C@H](C)Oc3ccc(N(C)C)cc3C(=O)N([C@H](C)CO)C[C@H]2C)cc1	n	n
COc1ccc(S(=O)(=O)Nc2ccc3c(c2)C(=O)N([C@H](C)CO)C[C@@H](C)[C@H](CN(C)C(=O)Cc2ccccc2)OCCCC[C@H](C)O3)cc1	n	n
COc1cccc(CN2[C@H](CO)[C@@H](c3ccccc3)C23CN(C(=O)C2CCOCC2)C3)c1	n	n
SMILES	Pf Dd2 inh	C diff HTS
COCC(=O)Nc1ccc2c(c1)OC[C@H](C)N(Cc1ccncc1)C[C@H](C)[C@@H](OC)CN(C)C2=O	-85.0	n
COc1ccccc1S(=O)(=O)N1C[C@@H]2N[C@H](C1)C2c1ccc(-c2ccccc2C)cc1 (some centres not stated)	n	n
O=C(Nc1ccccc1)N1CCCCN2[C@H](CO)[C@H](c3ccc(C#Cc4cccnc4)cc3)[C@@H]2C1	-88	n
COc1ccc(C#Cc2ccc3c(c2)O[C@H](CN(C)S(=O)(=O)c2ccccc2F)[C@@H](C)CN([C@@H](C)CO)S3(=O)=O)cc1	-85.7	n
Cc1ccc(S(=O)(=O)N(C)C[C@H]2OCCCC[C@@H](C)Oc3ccc(NS(=O)(=O)c4ccc(Cl)cc4)cc3C(=O)N([C@@H](C)CO)C[C@H]2C)cc1	n	n
CCC(=O)N1CC2(C1)CN(Cc1cc(F)ccc1F)[C@H](CO)c1[nH]c3cc(OC)ccc3c12	-90	n
C[C@@H]1CN([C@@H](C)CO)C(=O)c2cccc(NC(=O)C3CCOCC3)c2O[C@H]1CN(C)Cc1ccc(-c2ccccc2)cc1	-84	n
C[C@@H]1CN([C@H](C)CO)C(=O)c2c(c3ccccc3n2C)-c2ccccc2CO[C@@H]1CN(C)Cc1cccc(F)c1	-88	n
C[C@H]1CN([C@@H](C)CO)C(=O)Cc2cc(NC(=O)Nc3ccccc3)ccc2O[C@H]1CN(C)Cc1ccc(C(=O)Nc2ccccc2N)cc1	n	n
CCCN(C)C[C@@H]1OCCCC[C@@H](C)Oc2ccc(NC(=O)c3ccccc3)cc2C(=O)N([C@H](C)CO)C[C@@H]1C	-83!	n
COc1cccc(S(=O)(=O)N2CCCCN3[C@@H](CO)[C@@H](c4ccc(C5=CCCCC5)cc4)[C@@H]3C2)c1	-84.4	n
COc1cccc(S(=O)(=O)N2C[C@@H]3N[C@H](C2)C3c2ccc(/C=C/c3ccccc3)cc2)c1 (some centres not stated)	n	-94!
C[C@@H]1CN([C@@H](C)CO)S(=O)(=O)c2ccc(/C=C/c3ccccc3)cc2O[C@H]1CN(C)Cc1ccc(C(=O)O)cc1	n	-97
COc1ccccc1C(=O)Nc1ccc2c(c1)C(=O)N(C)[C@@H]1CC[C@@H](CC(=O)NCc3ccc(Cl)c(Cl)c3)O[C@H]1CO2	n	n
C[C@H](CO)N1C[C@H](C)[C@@H](CN(C)C(=O)NC2CCCCC2)Oc2ncc(/C=C/c3ccccc3)cc2C1=O	-84	n
C[C@@H]1CN([C@@H](C)CO)C(=O)c2cccc(NC(=O)Nc3ccc(F)cc3)c2O[C@@H]1CN(C)Cc1ccc(C(F)(F)F)cc1	n	-92.3
C/C=C/c1ccc(C2[C@@H]3CN(Cc4cccc(OC)c4)C[C@H]2N3)cc1 (some centres not stated)	n	n
C[C@@H]1CN([C@H](C)CO)C(=O)CCCn2cc(nn2)CO[C@@H]1CN(C)S(=O)(=O)c1ccc(-c2ccccc2)cc1	n	n
Cc1ccc(S(=O)(=O)N2C[C@@H]3N[C@H](C2)C3c2ccc(-c3ccncc3)cc2)cc1 (some centres not stated)	-81!	n
Cc1noc(C)c1S(=O)(=O)Nc1ccc2c(c1)C(=O)N([C@@H](C)CO)C[C@@H](C)[C@H](CN(C)S(=O)(=O)c1ccc(Cl)cc1)OCCCC[C@@H](C)O2	n	n
COCC(=O)N1CC[C@@H]2[C@H]1c1cc(C#Cc3ccccc3)ccc1N[C@@H]2CO	n	n
C[C@H]1CN([C@@H](C)CO)C(=O)c2cc(NC(=O)C3CCCCC3)ccc2O[C@@H]1CN(C)CC1CC1	n	n
CCCNC(=O)C[C@@H]1CC[C@@H]2[C@H](COC[C@H](O)CN2C(=O)c2cccnc2)O1	n	n
COc1ccc2c3c(n(C)c2c1)[C@H](CO)N(C(=O)Nc1ccc(F)cc1)CC31CCN(S(=O)(=O)c2cccc(F)c2)CC1	-88	n
